This note sets out measurements from PubChem BioAssay (Tox21).

Assay [1] can be described thus: A CellTox Green Cytotoxicity Assay to monitor cytotoxicity in HEK293 cells - 40 hour (AID 1224871). Note: potency is the fitted concentration of half-maximal effect; nearly all actives have a fitted effect of over 45% in size. In a few lines: (§1)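 Cells (HEK293, 600/well) and dye reagent are dispensed together. After 5 h at 37 C, 23 nL compound is pinned in. Plates stay at 37 C for 40 h with fluorescence read at 0h, 8h, 16h, 24h, 32h and 40h.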
Assay [2] can be described thus: qHTS RealTime-Glo MT Cell Viability Assay in HepG2 cells - 8 hour (AID 1224873). Note: nearly all actives have a fitted effect of over 55% in size. Note: potency is the fitted concentration of half-maximal effect. A digest of the protocol:
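Real-time viability: cells seeded at 600 per well together with NanoLuc and cell-permeant prosubstrate, compounds added after 5 h incubation. Luminescence tracked at 0, 8, 16, 24, 32 and 40 h of exposure.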
For orientation: In qHTS, concentration-response curves come from the screen itself.

Assay [3] in a line: A CellTox Green Cytotoxicity Assay to monitor cytotoxicity in HEK293 cells - 24 hour (AID 1224875). Note: nearly all actives have a fitted effect of over 45% in size. Note: potency is the fitted concentration of half-maximal effect. A digest of the protocol:
as §1

The nature of assay [4]: qHTS RealTime-Glo MT Cell Viability Assay in HepG2 cells - 32 hour (AID 1224877). Note: % is set by controls: 0 for no effect and ±100 for the full control effect; nearly all actives have a fitted effect of over 55% in size. In a few lines:
(§2)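 Cells + NanoLuc/prosubstrate dispensed (600 cells/well) → 5 h at 37 C/5% CO2 → compounds in DMSO transferred → 40 h incubation at 37 C, luminescence read at 0, 8, 16, 24, 32, 40 h.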

Assay [5] can be described thus: qHTS RealTime-Glo MT Cell Viability Assay in HEK293 cells - 0 hour (AID 1224880). Note: top concentration of the series differs between compounds; % is set by controls: 0 for no effect and ±100 for the full control effect; nearly all actives have a fitted effect of over 45% in size. A digest of the protocol: (§3)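 Real-time viability in HEK293: signal arises when living cells convert a prosubstrate for NanoLuc in the medium, so luminescence tracks viable cell number. Compound (23 nL, DMSO) added 5 h post-seeding; kinetic reads at 0–40 h, 37 C.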
Assay [6] can be described thus: A CellTox Green Cytotoxicity Assay to monitor cytotoxicity in HEK293 cells - 32 hour (AID 1224881). Note: nearly all actives have a fitted effect of over 40% in size. Note: potency is the fitted concentration of half-maximal effect. A digest of the protocol: as §1
Assay [7] is described as follows: A CellTox Green Cytotoxicity Assay to monitor cytotoxicity in HepG2 cells - 0 hour (AID 1224882). Note: % is set by controls: 0 for no effect and ±100 for the full control effect; nearly all actives have a fitted effect of over 35% in size. A digest of the protocol: (§4)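 Cells and non-lytic dye reagent are dispensed together (600 HepG2 cells/well) and incubated 5 h before DMSO compound transfer. Kinetic fluorescence is then recorded in the same wells during 40 h at 37 C.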
Assay [8] can be described thus: qHTS RealTime-Glo MT Cell Viability Assay in HepG2 cells - 16 hour (AID 1224885). Note: nearly all actives have a fitted effect of over 50% in size. Note: potency is the fitted concentration of half-maximal effect. In a few lines:
as §2

Assay [9] in a line: qHTS RealTime-Glo MT Cell Viability Assay in HepG2 cells - 0 hour (AID 1224889). Note: nearly all actives have a fitted effect of over 50% in size. Note: potency is the fitted concentration of half-maximal effect. In a few lines:
as §2

Assay [10] can be described thus: qHTS RealTime-Glo MT Cell Viability Assay in HEK293 cells - 40 hour (AID 1224874). For max response: % is set by controls: 0 for no effect and ±100 for the full control effect. Note: nearly all actives have a fitted effect of over 50% in size. Note: potency is the fitted concentration of half-maximal effect. To be noted: RealTime-Glo luminescence; max response: stronger effect = lower value. A digest of the protocol: as §3
Assay [11] is described as follows: A CellTox Green Cytotoxicity Assay to monitor cytotoxicity in HepG2 cells - 16 hour (AID 1224876). Note: % is set by controls: 0 for no effect and ±100 for the full control effect; nearly all actives have a fitted effect of over 45% in size. In a few lines:
as §4

The nature of assay [12]: A CellTox Green Cytotoxicity Assay to monitor cytotoxicity in HepG2 cells - 24 hour (AID 1224878). For Cytotoxicity: % is set by controls: 0 for no effect and ±100 for the full control effect. Note: nearly all actives have a fitted effect of over 45% in size. Note: potency is the fitted concentration of half-maximal effect. A digest of the protocol: as §4
Assay [13] in a line: A CellTox Green Cytotoxicity Assay to monitor cytotoxicity in HepG2 cells - 40 hour (AID 1224879). Note: nearly all actives have a fitted effect of over 40% in size. Note: potency is the fitted concentration of half-maximal effect. In a few lines:
as §4

The nature of assay [14]: A CellTox Green Cytotoxicity Assay to monitor cytotoxicity in HepG2 cells - 32 hour (AID 1224883). Note: % is set by controls: 0 for no effect and ±100 for the full control effect; nearly all actives have a fitted effect of over 50% in size. In a few lines: as §4
The nature of assay [15]: A CellTox Green Cytotoxicity Assay to monitor cytotoxicity in HEK293 cells - 8 hour (AID 1224884). Note: % is set by controls: 0 for no effect and ±100 for the full control effect; nearly all actives have a fitted effect of over 35% in size. A digest of the protocol: as §1
A short description of assay [16]: qHTS RealTime-Glo MT Cell Viability Assay in HEK293 cells - 24 hour (AID 1224886). Note: nearly all actives have a fitted effect of over 50% in size. Note: potency is the fitted concentration of half-maximal effect. In a few lines:
(§5)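 Tox21 10K qHTS, HEK293, 600 cells/well, RealTime-Glo reagent co-dispensed with cells; 5 h preincubation, compound by pintool, 37 C, luminescence at 0–40 h.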

Assay [17] is described as follows: A CellTox Green Cytotoxicity Assay to monitor cytotoxicity in HEK293 cells - 16 hour (AID 1224888). Note: % is set by controls: 0 for no effect and ±100 for the full control effect; nearly all actives have a fitted effect of over 35% in size. In a few lines:
as §1

A short description of assay [18]: A CellTox Green Cytotoxicity Assay to monitor cytotoxicity in HepG2 cells - 8 hour (AID 1224890). A digest of the protocol:
as §4

Assay [19] is described as follows: qHTS RealTime-Glo MT Cell Viability Assay in HEK293 cells - 16 hour (AID 1224872). Note: nearly all actives have a fitted effect of over 50% in size. Note: potency is the fitted concentration of half-maximal effect. A digest of the protocol:
as §5

A short description of assay [20]: qHTS RealTime-Glo MT Cell Viability Assay in HEK293 cells - 8 hour (AID 1224887). Note: nearly all actives have a fitted effect of over 50% in size. Note: potency is the fitted concentration of half-maximal effect. In a few lines: as §3

Each structure is given as a SMILES string. Values without a mark were called inactive. Records with an inconclusive call do not appear. Activity calls are given as the source filed them. Calls come from the whole dose curve; as a rule, active = well fitted curve in the direction sought with a large enough effect in the repeat runs; inconclusive = weak or mixed curves; inactive = no such curve, though single readings can be large; an effect the other way counts as inactive or inconclusive.

As for `CC(Cc1ccc(C(C)(C)C)cc1)CN1C[C@@H](C)O[C@@H](C)C1` (stereo not given in full), the Potency in assay [1], in assay [3] and in assay [6] was 49 µM (active) throughout. The Potency entry in [2], in assay [4], in assay [5], in assay [7], in assay [8] and in [9] was “inactive” each time.

Regarding `CCCN(CC)CC1COC2(CCC(C(C)(C)C)CC2)O1` (stereo not given), the Potency result in assay [2], in assay [3], in assay [11], in assay [4], in assay [12] and in assay [13] was “inactive” each time. The Potency result in [5], in assay [7], in [14], in assay [15], in assay [8] and in assay [16] was “inactive” throughout. The Potency entry in assay [17], in assay [9] and in assay [18] was “inactive” throughout. Besides, the max response in assay [10] was -8.74%.

As to `CCOP(=S)(OCC)OC(Cl)C(Cl)(Cl)Cl` (stereo not given), the Potency result in [19], in assay [2], in [11], in [4], in assay [12] and in assay [13] was “inactive” each time. The Potency result in [5], in [7], in [14], in assay [8], in assay [16] and in assay [20] was “inactive” in each case. Moreover, the Potency result in [17], in [9] and in assay [18] was “inactive” each time. Further, the max response in assay [10] was -10.7%.

With `O=[N+]([O-])c1cc([N+](=O)[O-])c2ccccc2c1`, the max response in assay [10] was 4.65%. Besides, the Potency entry in [11], in [13], in assay [7], in [16] and in assay [20] was “inactive” throughout.

Turning to `CC[C@H](C)[C@H]1O[C@]2(C=C[C@@H]1C)C[C@@H]1C[C@@H](C/C=C(\C)[C@@H](O[C@H]3C[C@H](OC)[C@@H](O[C@H]4C[C@H](OC)[C@@H](O)[C@H](C)O4)[C@H](C)O3)[C@@H](C)/C=C/C=C3\CO[C@@H]4[C@H](O)C(C)=C[C@@H](C(=O)O1)[C@]34O)O2`, the Potency in assay [10] was 10.3 µM (active). The Potency entry in [3], in assay [5], in assay [7], in assay [20], in assay [17] and in assay [9] was “inactive” throughout.

Turning to `OC(Cc1ccccc1Cl)(Cn1cncn1)C1(Cl)CC1` (stereo not given), the Potency result in assay [2], in assay [3], in assay [4], in assay [12], in assay [13] and in [5] was “inactive” throughout. Moreover, the Potency entry in assay [14], in assay [8], in assay [17] and in assay [18] was “inactive” in each case. For the same molecule, the Potency in [10] was 49 µM (active); in [16], 54.9 µM (active); in assay [9] it was 24.5 µM (active).

On to `Cc1cc(C(C)(C)c2cc(C)c(O)c(C)c2)cc(C)c1O`, for which the figures for the Potency in assay [19], in assay [10] and in assay [16] were 23.7 µM (active), 18.9 µM (active) and 21.2 µM (active), respectively. For the same molecule, the Potency result in assay [3], in assay [5], in assay [6], in assay [7], in assay [15] and in assay [17] was “inactive” each time. Besides, the Potency result in assay [9] and in [18] was “inactive” throughout.

Consider `ClCc1ccc(Cl)cc1Cl`, for which the Potency result in assay [19], in [2], in assay [11], in assay [4], in assay [12] and in assay [13] was “inactive” throughout. Also, the Potency entry in [7], in [14], in assay [8], in [16], in [20] and in [9] was “inactive” each time. In addition, in assay [18], the Potency result was “inactive”.

For the molecule `CC(C)(c1ccc(O)c(-c2ccccc2)c1)c1ccc(O)c(-c2ccccc2)c1`, the Potency in assay [19] was 21.9 µM (active); in [2] it was 49 µM (active); in assay [10], 19.5 µM (active); in assay [12], 49 µM (active); in assay [13], 49 µM (active); in [8], 49 µM (active). For the same molecule, the Potency in [16] and in assay [20] was 21.9 µM (active) in each case. Moreover, the Potency entry in [5], in assay [7] and in assay [9] was “inactive” in each case.

Regarding `CC(Cl)CN(C)C` (stereo not given), the Potency entry in [2], in [11], in [4], in assay [12], in assay [13] and in assay [14] was “inactive” each time. Also, the Potency result in [8], in assay [9] and in [18] was “inactive” in each case.

In the case of `CC1(C)CC/C(=C/c2ccc(Cl)cc2)C1(O)Cn1cncn1` (stereo not given), the Potency result in assay [2], in assay [3], in assay [11], in [4], in [5] and in assay [7] was “inactive” each time. Moreover, the Potency entry in [8], in assay [9] and in assay [18] was “inactive” in each case. Moreover, the Potency in assay [16] is 24.4 µM (active).

For `N#C/C=C/C#N`, the Potency entry in assay [2], in [3], in assay [11], in [4], in [12] and in [13] was “inactive” each time. Moreover, the Potency entry in assay [6], in assay [7], in assay [14], in [15], in assay [8] and in [17] was “inactive” throughout. In assay [18], the Potency result is “inactive”.

Regarding `O=S(=O)(c1ccc(Cl)cc1)c1ccc(Cl)cc1`, the Potency entry in assay [11], in assay [4], in assay [12], in [13], in assay [7] and in [14] was “inactive” each time. Also, the Potency entry in assay [15], in [8], in assay [17], in [9] and in [18] was “inactive” in each case.
